Reference: PubChem BioAssay AID1159580 (chemical genetic matrix, 2015)
Several values for one entry are separate records, joined by “and”; a condition that tells them apart may be missing. Equal values may be shown once. Screen size: about 5,500 compounds; about 2,000 (36%) were called active. Roughly 18% stayed inconclusive and do not appear here. Cut-off read from the data, not from the text of the source: active = normalized growth mostly below about 0.91 (no sharp cut-off); inconclusive = no clear call, values can overlap the other calls; inactive = mostly above about 0.92. The list shows a part of the results.

Experiment: chemical genetic growth profiling, strain panel (AID 1159580);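 note: tested at 20 µM; growth read once vehicle control cultures reached saturation at 30 °C; 1 = growth at the plate median or of vehicle wells; lower values mean less growth of the strain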
Settings: S. cerevisiae deletion strains, growth OD

Measured: normalized growth

COc1ccc2c(c1OC)C(=O)OC2[C@H]1c2c(cc3c(c2OC)OCO3)CCN1C (some centres not stated)
inactive: locus YAL013W, strain DEP1, hits give low values 1.01 | locus YAL021C, strain ccr4, hits give low values 1.02 | locus YAL026C, strain drs2, hits give low values 1.02 | locus YAL030W, strain snc1, hits give low values 1.02 | locus YBL061C, strain skt5, hits give low values 1.01 | locus YBR009C, strain hhf1, hits give low values 1.02 | locus YBR021W, strain FUR4, hits give low values 1.01 | locus YBR023C, strain chs3, hits give low values 1.02 | locus YBR171W, strain sec66, hits give low values 1.01 | locus YBR229C, strain ROT2, hits give low values 1.01 | locus YBR231C, strain swc5, hits give low values 1.01 | locus YBR279W, strain paf1, hits give low values 1.01 | locus YCL011C, strain gbp2, hits give low values 1.02 | locus YCL016C, strain dcc1, hits give low values 1.02 | locus YCL029C, strain bik1, hits give low values 0.987 | locus YCL061C, strain MRC1, hits give low values 1.01 | locus YCL069W, strain vba3, hits give low values 1.01 | locus YCR088W, strain abp1, hits give low values 1.01 | locus YDL005C, strain med2, hits give low values 0.995 | locus YDL035C, strain GPR1, hits give low values 1.01 | locus YDL040C, strain nat1, hits give low values 1 | locus YDL074C, strain BRE1, hits give low values 1.04 | locus YDL101C, strain DUN1, hits give low values 1 | locus YDL134C, strain PPH21, hits give low values 1.01 | locus YDL185W, strain tfp1, hits give low values 0.966 | locus YDL192W, strain arf1, hits give low values 0.968 | locus YDR001C, strain nth1, hits give low values 1 | locus YDR069C, strain doa4, hits give low values 1.02 | locus YDR101C, strain arx1, hits give low values 0.995 | locus YDR137W, strain rgp1, hits give low values 1.04 | locus YDR159W, strain sac3, hits give low values 0.953 | locus YDR162C, strain NBP2, hits give low values 0.983 | locus YDR195W, strain ref2 0.993 | locus YDR297W, strain sur2, hits give low values 1.02 | locus YDR318W, strain mcm21, hits give low values 0.965 | locus YDR334W, strain swr1, hits give low values 1 | locus YDR335W, strain msn5, hits give low values 1.01 | locus YDR388W, hits give low values 0.985 | locus YDR392W, strain spt3, hits give low values 0.892 | locus YDR502C, strain sam2, hits give low values 0.984 | locus YEL003W, strain gim4, hits give low values 1.02 | locus YEL037C, strain rad23, hits give low values 1 | locus YEL061C, strain CIN8 (second series), hits give low values 0.996 | locus YEL061C, strain CIN8, hits give low values 1 | locus YER015W, strain faa2, hits give low values 1.01 | locus YER016W, strain bim1, hits give low values 1 | locus YER110C, hits give low values 0.994 | locus YER111C, strain swi4, hits give low values 1.01 | locus YER155C, strain BEM2 (second series), hits give low values 0.98 | locus YER155C, strain BEM2, hits give low values 0.992 | locus YER167W, strain BCK2, hits give low values 1 | locus YFR010W, strain ubp6, hits give low values 1 | locus YGL078C, strain dbp3, hits give low values 0.989 | locus YGL086W, strain mad1, hits give low values 1.01 | locus YGL167C, strain pmr1, hits give low values 1.01 | locus YGL173C, strain kem1, hits give low values 1.01 | locus YGL227W, strain vid30, hits give low values 1.01 | locus YGL240W, strain doc1, hits give low values 1.02 | locus YGL248W, strain PDE1, hits give low values 1.01 | locus YGL253W, strain hxk2, hits give low values 1.02 | locus YGR135W, strain pre9, hits give low values 0.986 | locus YGR252W, strain gcn5, hits give low values 1.19 | locus YHR013C, strain ard1, hits give low values 1.02 | locus YHR027C, strain rpn1, hits give low values 1.01 | locus YHR030C, strain SLT2, hits give low values 0.995 and 0.993 | locus YHR079C, strain IRE1 (second series), hits give low values 0.978 | locus YHR079C, strain IRE1, hits give low values 0.999 | locus YHR094C, strain hxt1, hits give low values 0.988 | locus YHR129C, strain ARP1, hits give low values 0.999 | locus YHR142W, strain chs7, hits give low values 1 | locus YHR200W, strain rpn10, hits give low values 0.98 | locus YIL066C, strain RNR3, hits give low values 1.01 | locus YIL073C, strain SPO22, hits give low values 0.857 | locus YIL125W, strain kgd1, hits give low values 0.986 | locus YIR030C, strain dcg1, hits give low values 0.997 | locus YJL092W, strain hpr5, hits give low values 1.01 | locus YJL095W, strain BCK1 (second series), hits give low values 1.01 | locus YJL095W, strain BCK1, hits give low values 1.02 and 1 | locus YJL115W, strain asf1, hits give low values 1.01 | locus YJL129C, strain trk1, hits give low values 0.995 | locus YJL134W, strain LCB3, hits give low values 0.996 | locus YJL154C, strain vps35, hits give low values 1.02 | locus YJL164C, strain tpk1, hits give low values 1.03 | locus YJL166W, strain qcr8, hits give low values 1 | locus YJL168C, strain set2, hits give low values 0.987 | locus YJL187C, strain SWE1 (second series), hits give low values 0.997 | locus YJL187C, strain SWE1, hits give low values 1.02
